# Results published in PubChem BioAssay (EPA / NIEHS).
# “And” between values parts separate entries of the source, which are not always exact repeats. Equal values may be shown once. Results filed as inconclusive are left out. More than one record can exist for a structure, and the calls need not agree. The source made the active and inactive calls. Rule for the calls: active = hit-call score of the fitted dose curve at least 0.9, where 1 is the maximum; inconclusive = response in the unintended direction; inactive = score below 0.9.
# Legend:
# [1] = target: human Endothelin Receptor Type B (ETB), EDNRB (gene 1910) (UniProt P24530); assay: NVS_GPCR_hETB: NovaScreen (NVS) G Protein-Coupled Receptor Assay for human Endothelin Receptor Type B (ETB) (AID 2283267)
# Outline: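 Human astrocytoma cell membranes; radioligand competitive binding read by filter scintillation counting 4 hours after dosing. Single-concentration duplicate screen at 25 uM, then singleton concentration-response up to 50 uM; loss of signal versus DMSO.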
# [2] = target: D(1A) dopamine receptor (Homo sapiens) (UniProt P21728); assay: NVS_GPCR_hDRD1: NovaScreen (NVS) G Protein-Coupled Receptor Assay for human Dopamine Receptor D1 (DRD1) (AID 2283269)
# Outline: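 Cell-free radioligand binding to human DRD1 from HEK293 membranes, read 1 h after dosing by filter-based scintillation counting. Loss of signal versus DMSO baseline marks displacement. Primary screen at 25 uM single concentration in duplicate; actives followed up in concentration series.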
# [3] = target: Muscarinic acetylcholine receptor M3 (Homo sapiens) (UniProt P20309); assay: NVS_GPCR_hM3: NovaScreen (NVS) G Protein-Coupled Receptor Assay for human Muscarinic, M3 Receptor (AID 2283272)
# Outline: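 Radioligand displacement binding on human M3 receptor in CHO-derived membranes, 1 h incubation, filter-based scintillation counting. Primary screen in duplicate at 25 uM; actives followed up in concentration series; loss of signal versus DMSO.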
# [4] = target: Muscarinic acetylcholine receptor M2 (Homo sapiens) (UniProt P08172); assay: NVS_GPCR_hM2: NovaScreen (NVS) G Protein-Coupled Receptor Assay for human Muscarinic, M2 Receptor (AID 2283273)
# Outline: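 Radioligand displacement on human M2 receptor membranes from CHO cells, 1 h incubation, filtration with scintillation counting. Primary screen in duplicate at 25 uM; actives retested in concentration series; loss of signal fitted versus DMSO.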
# [5] = target: human Muscarinic, M4 Receptor, CHRM4 (gene 1132) (UniProt P08173); assay: NVS_GPCR_hM4: NovaScreen (NVS) G Protein-Coupled Receptor Assay for human Muscarinic, M4 Receptor (AID 2283274)
# Outline: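 Cell-free radioligand displacement using CHO-derived human M4 receptor protein, 1 h after dosing; bound radioactivity by filtration and scintillation counting. Primary screen single 25 uM duplicate, actives followed in concentration series.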
# [6] = target: human Neuropeptide Receptor Y1 (NPY1), NPY1R (gene 4886) (UniProt P25929); assay: NVS_GPCR_hNPY1: NovaScreen (NVS) G Protein-Coupled Receptor Assay for human Neuropeptide Receptor Y1 (NPY1) (AID 2283276)
# Outline: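 Cell-free radioligand binding using receptor extracted from SK-N-MC cells, 1 h incubation, filter-based scintillation counting. Primary screen single concentration 25 uM in duplicate; actives followed in concentration series. Loss of bound signal scored versus DMSO.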
# [7] = target: human Neurokinin, NK2 Receptor, TACR2 (gene 6865) (UniProt P21452); assay: NVS_GPCR_hNK2: NovaScreen (NVS) G Protein-Coupled Receptor Assay for human Neurokinin, NK2 Receptor (AID 2283278);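 note: actives reduce bound radioligand signal relative to DMSO baseline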
# Outline: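 CHO-derived membrane protein, radioligand displacement, filter scintillation read at 4 h post-dose. Single-point 25 uM in duplicate, then concentration series for actives; DMSO as negative control.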
# [8] = target: human Opioid Receptor Delta 1 (Opiate D1), OPRD1 (gene 4985) (UniProt P41143); assay: NVS_GPCR_hOpiate_D1: NovaScreen (NVS) G Protein-Coupled Receptor Assay for human Opioid Receptor Delta 1 (Opiate D1) (AID 2283280)
# Outline: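 Radioligand displacement on membranes from CHO cells expressing the receptor, read by filter scintillation counting 1 h after dosing. Duplicate single-point screen at 25 uM, then concentration series for actives; loss of signal versus DMSO.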
# [9] = target: human Thromboxane A2 Receptor (TXA2), TBXA2R (gene 6915) (UniProt P21731); assay: NVS_GPCR_hTXA2: NovaScreen (NVS) G Protein-Coupled Receptor Assay for human Thromboxane A2 Receptor (TXA2) (AID 2283282);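 note: actives reduce bound radioligand signal relative to DMSO baseline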
# Outline: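 Human platelet membranes tested for radioligand displacement by filtration and scintillation counting 1 h post-dose. Screened in duplicate at 25 uM; activity fitted as signal loss relative to DMSO.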
# [10] = target: human Orphanin, Opioid Related Nociceptin Receptor 1 (ORL1), OPRL1 (gene 4987) (UniProt P41146); assay: NVS_GPCR_hORL1: NovaScreen (NVS) G Protein-Coupled Receptor Assay for human Orphanin, Opioid Related Nociceptin Receptor 1 (ORL1) (AID 2283283)
# Outline: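 Filter-based radioligand displacement with receptor extracted from HEK293 cells, read 1 hour after dosing by scintillation counting. Duplicate single-point screen at 25 uM; qualifying chemicals then run in concentration-response to 50 uM, analysed relative to DMSO.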
# [11] = target: human Vasopressin 1A Receptor (V1A), AVPR1A (gene 552) (UniProt P37288); assay: NVS_GPCR_hV1A: NovaScreen (NVS) G Protein-Coupled Receptor Assay for human Vasopressin 1A Receptor (V1A) (AID 2283284)
# Outline: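 Cell-free radioligand displacement on human platelet preparations, 1.5 h incubation, filter-based scintillation counting. Chemicals first tested in duplicate at 25 uM; actives then run in concentration-response up to 50 uM, loss of signal fitted against DMSO.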
# [12] = target: mouse Cholecystokinin, CCK1 Receptor (CCKA), Cckar (gene 12425) (UniProt O08786); assay: NVS_GPCR_mCCKAPeripheral: NovaScreen (NVS) G Protein-Coupled Receptor Assay for mouse Cholecystokinin, CCK1 Receptor (CCKA) (AID 2283285)
# Outline: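 Radioligand competitive displacement on mouse pancreatic membranes, 2 h incubation; filter-based scintillation counting, loss of signal versus DMSO. Single-concentration screen at 25 uM in duplicate, actives retested in concentration-response up to 50 uM.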
# [13] = tested on: 5-hydroxytryptamine receptor 2C (pig); assay: NVS_GPCR_p5HT2C: NovaScreen (NVS) G Protein-Coupled Receptor Assay for pig Serotonin, 5-Hydroxytryptamine Receptor 2C (5HT2C) (AID 2283288)
# Outline: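 Pig choroid plexus membranes; radioligand competitive binding, filter-based scintillation counting, read 1 h after dosing. Primary screen in duplicate at 25 uM; actives then run as concentration series; loss of signal versus DMSO baseline.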
# [14] = tested on: rabbit Platelet Activating Factor Receptor (PAF), gene 100354046; assay: NVS_GPCR_rabPAF: NovaScreen (NVS) G Protein-Coupled Receptor Assay for rabbit Platelet Activating Factor Receptor (PAF) (AID 2283287)
# Outline: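 Rabbit platelet membrane preparation; radioligand displacement read by filter-based scintillation counting 1 h after dosing, loss of signal versus DMSO. Primary screen in duplicate at 25 uM, actives followed up in concentration series.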
# [15] = target: human Leukotriene B4 Receptor 1 (LTB4-BLT1), LTB4R (gene 1241) (UniProt Q15722); assay: NVS_GPCR_hLTB4_BLT1: NovaScreen (NVS) G Protein-Coupled Receptor Assay for human Leukotriene B4 Receptor 1 (LTB4-BLT1) (AID 2283271)
# Outline: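 Radioligand displacement binding on receptor extracted from human neutrophils, cell-free, 1 h after dosing; filter-based scintillation counting. Primary screen in duplicate at 25 uM, actives retested in concentration-response up to 50 uM; loss of signal versus DMSO.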
# [16] = target: Neuropeptide Y receptor type 2 (Homo sapiens) (UniProt P49146); assay: NVS_GPCR_hNPY2: NovaScreen (NVS) G Protein-Coupled Receptor Assay for human Neuropeptide Receptor Y2 (NPY2) (AID 2283277)
# Outline: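 Radioligand binding on membranes extracted from SK-N-MC cells, cell-free, read 1 h after dosing by filter-based scintillation counting. Loss of signal vs DMSO. Primary screen in duplicate at 25 uM; actives followed up in concentration-response up to 50 uM.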
# [17] = target: rat Serotonin, 5-Hydroxytryptamine Receptor 1 (5HT1), Non-Selective Binding, Htr1a (gene 24473) (UniProt P19327); assay: NVS_GPCR_r5HT1_NonSelective: NovaScreen (NVS) G Protein-Coupled Receptor Assay for rat Serotonin, 5-Hydroxytryptamine Receptor 1 (5HT1), Non-Selective Binding (AID 2283286)
# Outline: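 Rat cortical membranes, radioligand displacement, 1 h incubation, read by filter scintillation. Primary screen in duplicate at 25 uM. Hits (e.g. ≥30% inhibition) went to concentration-response up to 50 uM, fitted as loss of binding versus DMSO.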
# [18] = target: human Purinergic Receptor P2Y, P2RY1 (gene 5028) (UniProt P47900); assay: NVS_GPCR_hPY2: NovaScreen (NVS) G Protein-Coupled Receptor Assay for human Purinergic Receptor P2Y (AID 2283281)
# Outline: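 Cell-free radioligand binding using U937-derived protein, 1 h after dosing, filter-based scintillation counting. Screened in duplicate at 25 uM; actives rerun as concentration-response up to 50 uM; loss of signal versus DMSO.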
# [19] = target: Muscarinic acetylcholine receptor M1 (Homo sapiens) (UniProt P11229); assay: NVS_GPCR_hM1: NovaScreen (NVS) G Protein-Coupled Receptor Assay for human Muscarinic, M1 Receptor (AID 2283270)
# Outline: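 Cell-free radioligand displacement using membrane protein extracted from CHO cells, read by filter-based scintillation counting 1 h after dosing. Loss of bound signal fitted versus DMSO; primary screen single concentration 25 uM in duplicate, actives followed by concentration series.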
# Chain of mouse Cholecystokinin, CCK1 Receptor (CCKA), Cckar (gene 12425) (O08786 whole entry, looked up): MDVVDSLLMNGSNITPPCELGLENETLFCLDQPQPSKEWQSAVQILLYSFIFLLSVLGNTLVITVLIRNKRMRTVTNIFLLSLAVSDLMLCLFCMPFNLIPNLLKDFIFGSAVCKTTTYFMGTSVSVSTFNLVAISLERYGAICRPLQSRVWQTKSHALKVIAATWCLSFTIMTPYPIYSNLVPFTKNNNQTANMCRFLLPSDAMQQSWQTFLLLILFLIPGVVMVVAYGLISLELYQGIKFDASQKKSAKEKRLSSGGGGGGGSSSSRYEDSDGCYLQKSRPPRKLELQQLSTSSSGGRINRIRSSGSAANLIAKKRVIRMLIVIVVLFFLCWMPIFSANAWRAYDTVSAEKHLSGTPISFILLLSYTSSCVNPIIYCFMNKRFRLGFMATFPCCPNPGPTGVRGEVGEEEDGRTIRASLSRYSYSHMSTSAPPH
# Chain of human Muscarinic, M4 Receptor, CHRM4 (gene 1132) (P08173 whole entry, looked up): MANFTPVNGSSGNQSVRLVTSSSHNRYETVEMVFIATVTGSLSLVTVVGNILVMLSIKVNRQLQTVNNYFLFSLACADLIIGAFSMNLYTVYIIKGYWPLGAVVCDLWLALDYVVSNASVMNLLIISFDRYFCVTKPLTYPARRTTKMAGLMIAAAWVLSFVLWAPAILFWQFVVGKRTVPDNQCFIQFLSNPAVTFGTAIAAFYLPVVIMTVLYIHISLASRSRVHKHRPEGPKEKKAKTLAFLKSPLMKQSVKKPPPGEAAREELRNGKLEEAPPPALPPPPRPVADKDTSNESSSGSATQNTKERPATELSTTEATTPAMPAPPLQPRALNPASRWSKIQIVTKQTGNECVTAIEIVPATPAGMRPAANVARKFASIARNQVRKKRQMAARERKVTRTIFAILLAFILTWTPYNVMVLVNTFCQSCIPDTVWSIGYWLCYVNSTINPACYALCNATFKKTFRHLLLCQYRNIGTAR
# Chain of D(1A) dopamine receptor (Homo sapiens) (P21728 whole entry, looked up): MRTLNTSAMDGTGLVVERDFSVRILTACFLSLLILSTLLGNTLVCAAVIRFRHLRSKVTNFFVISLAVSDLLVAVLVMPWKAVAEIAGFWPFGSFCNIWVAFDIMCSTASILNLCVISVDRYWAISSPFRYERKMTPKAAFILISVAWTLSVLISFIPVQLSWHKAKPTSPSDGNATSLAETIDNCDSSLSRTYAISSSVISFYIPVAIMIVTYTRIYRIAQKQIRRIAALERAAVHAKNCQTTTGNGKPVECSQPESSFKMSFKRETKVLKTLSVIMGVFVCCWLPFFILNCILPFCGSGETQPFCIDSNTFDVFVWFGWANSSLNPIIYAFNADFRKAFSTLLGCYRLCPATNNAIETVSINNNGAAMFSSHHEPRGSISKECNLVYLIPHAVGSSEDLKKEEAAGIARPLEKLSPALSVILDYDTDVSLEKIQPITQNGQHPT
# Chain of Neuropeptide Y receptor type 2 (Homo sapiens) (P49146 whole entry, looked up): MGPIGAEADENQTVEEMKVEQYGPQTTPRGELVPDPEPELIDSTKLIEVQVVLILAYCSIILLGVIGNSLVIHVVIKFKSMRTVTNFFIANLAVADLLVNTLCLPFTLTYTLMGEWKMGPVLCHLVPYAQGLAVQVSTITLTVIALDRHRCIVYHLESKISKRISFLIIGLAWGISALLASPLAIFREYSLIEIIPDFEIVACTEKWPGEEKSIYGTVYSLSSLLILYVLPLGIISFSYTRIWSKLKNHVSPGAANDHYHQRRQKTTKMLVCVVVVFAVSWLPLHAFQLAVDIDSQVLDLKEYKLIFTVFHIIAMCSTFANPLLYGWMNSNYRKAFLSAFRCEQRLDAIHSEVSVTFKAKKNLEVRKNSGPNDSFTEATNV
# Chain of human Neurokinin, NK2 Receptor, TACR2 (gene 6865) (P21452 whole entry, looked up): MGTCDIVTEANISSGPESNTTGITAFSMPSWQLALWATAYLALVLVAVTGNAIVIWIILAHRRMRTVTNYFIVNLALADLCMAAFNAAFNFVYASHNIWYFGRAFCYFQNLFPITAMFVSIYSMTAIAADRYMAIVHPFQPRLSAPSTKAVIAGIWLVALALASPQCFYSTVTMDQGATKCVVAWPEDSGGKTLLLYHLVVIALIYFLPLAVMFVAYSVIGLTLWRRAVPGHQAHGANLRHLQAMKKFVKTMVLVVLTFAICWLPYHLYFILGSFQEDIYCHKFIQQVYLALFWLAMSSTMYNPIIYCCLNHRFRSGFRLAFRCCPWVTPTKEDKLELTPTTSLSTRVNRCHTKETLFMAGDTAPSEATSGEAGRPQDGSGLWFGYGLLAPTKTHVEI
# Chain of human Opioid Receptor Delta 1 (Opiate D1), OPRD1 (gene 4985) (P41143 whole entry, looked up): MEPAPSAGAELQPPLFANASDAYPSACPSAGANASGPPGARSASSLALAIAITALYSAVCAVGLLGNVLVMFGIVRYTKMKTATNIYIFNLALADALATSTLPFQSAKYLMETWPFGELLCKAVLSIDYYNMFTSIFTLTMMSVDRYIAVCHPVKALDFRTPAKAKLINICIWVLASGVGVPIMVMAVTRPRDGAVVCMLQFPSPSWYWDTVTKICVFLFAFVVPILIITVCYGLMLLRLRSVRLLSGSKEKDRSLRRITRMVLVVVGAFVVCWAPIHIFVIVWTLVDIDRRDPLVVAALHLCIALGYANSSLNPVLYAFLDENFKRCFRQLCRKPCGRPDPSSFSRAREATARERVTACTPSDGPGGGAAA
# Chain of human Thromboxane A2 Receptor (TXA2), TBXA2R (gene 6915) (P21731 whole entry, looked up): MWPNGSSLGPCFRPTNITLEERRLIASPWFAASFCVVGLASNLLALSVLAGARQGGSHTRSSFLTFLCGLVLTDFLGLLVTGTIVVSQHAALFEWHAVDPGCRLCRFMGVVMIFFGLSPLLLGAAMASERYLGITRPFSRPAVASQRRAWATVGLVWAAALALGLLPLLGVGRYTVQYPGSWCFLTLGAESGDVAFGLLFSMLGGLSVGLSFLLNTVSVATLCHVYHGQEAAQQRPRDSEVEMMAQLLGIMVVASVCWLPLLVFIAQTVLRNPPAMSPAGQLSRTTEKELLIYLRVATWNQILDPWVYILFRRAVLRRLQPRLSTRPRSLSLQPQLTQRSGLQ
# Chain of human Leukotriene B4 Receptor 1 (LTB4-BLT1), LTB4R (gene 1241) (Q15722 whole entry, looked up): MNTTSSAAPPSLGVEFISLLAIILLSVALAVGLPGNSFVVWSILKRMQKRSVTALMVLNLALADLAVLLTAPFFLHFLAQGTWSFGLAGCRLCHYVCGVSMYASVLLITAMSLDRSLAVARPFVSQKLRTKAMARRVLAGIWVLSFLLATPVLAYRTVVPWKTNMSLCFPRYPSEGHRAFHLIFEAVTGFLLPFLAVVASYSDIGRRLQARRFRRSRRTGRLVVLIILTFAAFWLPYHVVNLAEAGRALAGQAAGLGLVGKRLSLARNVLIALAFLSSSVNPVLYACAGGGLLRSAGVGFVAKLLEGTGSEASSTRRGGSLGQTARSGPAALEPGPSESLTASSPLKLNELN
# Chain of Muscarinic acetylcholine receptor M3 (Homo sapiens) (P20309 whole entry, looked up): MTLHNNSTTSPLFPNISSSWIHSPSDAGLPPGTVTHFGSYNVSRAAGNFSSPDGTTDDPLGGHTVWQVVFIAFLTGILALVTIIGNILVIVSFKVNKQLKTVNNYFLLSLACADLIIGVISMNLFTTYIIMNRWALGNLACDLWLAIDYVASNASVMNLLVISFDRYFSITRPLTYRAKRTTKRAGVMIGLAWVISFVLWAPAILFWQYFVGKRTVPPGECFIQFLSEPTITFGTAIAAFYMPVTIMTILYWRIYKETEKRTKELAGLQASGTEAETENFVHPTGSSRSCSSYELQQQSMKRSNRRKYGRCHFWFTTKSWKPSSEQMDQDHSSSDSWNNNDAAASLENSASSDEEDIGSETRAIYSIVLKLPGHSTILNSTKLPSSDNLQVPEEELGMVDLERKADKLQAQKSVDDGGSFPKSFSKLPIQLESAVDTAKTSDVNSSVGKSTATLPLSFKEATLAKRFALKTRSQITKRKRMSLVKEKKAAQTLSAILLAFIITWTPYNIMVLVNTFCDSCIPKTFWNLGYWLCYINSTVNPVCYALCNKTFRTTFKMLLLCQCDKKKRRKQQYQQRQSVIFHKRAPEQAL
# Chain of human Orphanin, Opioid Related Nociceptin Receptor 1 (ORL1), OPRL1 (gene 4987) (P41146 whole entry, looked up): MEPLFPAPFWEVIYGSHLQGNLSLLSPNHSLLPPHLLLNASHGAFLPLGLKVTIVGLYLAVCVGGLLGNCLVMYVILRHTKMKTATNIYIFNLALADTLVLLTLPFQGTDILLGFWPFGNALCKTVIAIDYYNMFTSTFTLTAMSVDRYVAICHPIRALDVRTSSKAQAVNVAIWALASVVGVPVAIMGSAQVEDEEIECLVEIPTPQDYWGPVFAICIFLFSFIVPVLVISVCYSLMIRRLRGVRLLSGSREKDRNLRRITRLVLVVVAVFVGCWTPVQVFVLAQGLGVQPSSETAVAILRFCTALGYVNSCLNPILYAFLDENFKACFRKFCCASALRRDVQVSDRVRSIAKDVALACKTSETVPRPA
# Chain of Muscarinic acetylcholine receptor M2 (Homo sapiens) (P08172 whole entry, looked up): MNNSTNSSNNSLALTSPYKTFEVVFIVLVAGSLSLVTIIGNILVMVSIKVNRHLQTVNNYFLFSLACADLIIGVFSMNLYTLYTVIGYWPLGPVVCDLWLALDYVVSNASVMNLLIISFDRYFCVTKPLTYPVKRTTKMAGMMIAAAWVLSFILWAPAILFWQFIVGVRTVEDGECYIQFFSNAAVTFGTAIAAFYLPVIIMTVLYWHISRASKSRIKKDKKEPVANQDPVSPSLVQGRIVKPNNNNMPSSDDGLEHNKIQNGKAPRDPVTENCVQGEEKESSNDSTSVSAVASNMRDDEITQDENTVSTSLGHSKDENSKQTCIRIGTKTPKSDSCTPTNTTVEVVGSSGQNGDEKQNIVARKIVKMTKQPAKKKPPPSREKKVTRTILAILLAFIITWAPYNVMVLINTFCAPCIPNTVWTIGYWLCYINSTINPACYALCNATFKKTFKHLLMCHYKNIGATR
structure (smiles),measurement,setting,value
O=C1c2ccccc2C(=O)N1SC(Cl)(Cl)Cl,outcome,[1],inactive
same,AC50,[2],13.3 µM (active)
Oc1ccc(Cl)cc1Cc1ccccc1,outcome,[1],inactive
same,AC50,[2],33 µM (active) [middle of 6 runs]
same,AC50,[3],39.4 µM (active)
same,outcome,[3],inactive
same,outcome,[4],inactive
same,AC50,[5],31.8 µM (active) and 25.2 µM (active)
same,outcome,[5],inactive
same,outcome,[6],inactive
same,AC50,[7],29.2 µM (active) [middle of 6 runs]
same,AC50,[8],25.2 µM (active) and 13.3 µM (active)
same,AC50,[9],7.86 µM (active) and 5.43 µM (active)
same,outcome,[9],inactive
same,AC50,[10],25.2 µM (active) and 47 µM (active)
same,outcome,[11],inactive
same,AC50,[12],25.2 µM (active) [middle of 5 runs]
same,AC50,[13],12.6 µM (active) [middle of 4 runs]
COP(=O)(OC)OC=C(Cl)Cl,outcome,[14],inactive
O=S1OCC2C(CO1)C1(Cl)C(Cl)=C(Cl)C2(Cl)C1(Cl)Cl (configuration not stated),outcome,[5],inactive
O=C(Nc1ccccc1)Nc1cnns1,outcome,[14],inactive
COP(=S)(OC)Oc1ccc([N+](=O)[O-])cc1,outcome,[15],inactive
same,outcome,[4],inactive
same,AC50,[5],12.1 µM (active)
same,AC50,[16],43 nM (active)
same,outcome,[17],inactive
Cc1cc(C)nc(NC(=O)NS(=O)(=O)c2ccccc2C(=O)OC2COC2)n1,outcome,[8],inactive
same,outcome,[14],inactive
O=S(=O)(O)C(F)(F)C(F)(F)C(F)(F)C(F)(F)C(F)(F)C(F)(F)C(F)(F)C(F)(F)F,AC50,[15],30.1 µM (active) [middle of 4 runs]
same,outcome,[16],inactive
same,outcome,[7],inactive
same,outcome,[8],inactive
same,AC50,[18],15.8 µM (active)
same,AC50,[9],15.8 µM (active) [middle of 4 runs]
same,outcome,[9],inactive
same,outcome,[14],inactive
CC(C)N(C(=O)COc1nnc(C(F)(F)F)s1)c1ccc(F)cc1,outcome,[19],inactive
